System: VDR:RXRa (NR concentration 270 nM, RXRa partner concentration 90 nM)
Experiment: PBM binding z-score (relative to random genomic background probes); higher = stronger binding; sequences stand for … in GC…GCGATTGACAGCGTAGAATGAAGG
Protocol: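 Protein-binding microarray (Agilent 4x180K custom design, double-stranded 60-nt probes: 5' GC cap, 34-nt variable region, 24-nt constant primer region; full probe sequence given). Purified or IVT nuclear receptor:RXRα heterodimers (3:1 NR:RXRα, mostly 270:90 nM) or homodimers were incubated for 1 h in PBS with 2% milk and no ligand, then detected with Alexa488 antibodies. Fluorescence from o1-orientation probes (~5 replicates averaged) was converted to z-scores against 500 random hg19 background probes. Variable regions are seed direct-repeat (DR0–DR5) sites, all their single-nucleotide variants and half-site ablations.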

Row | Sequence | PBM binding z-score
1 | CCTACTGGGCCATTCAGACGTCATTGATCATATG | -0.521
2 | TCTATTAGTTGATTAGGGCAACCTAAACAGCGGA | 0.744
3 | ATCGAAAGTTCGAAGGTGAGTATACCCACCCGAA | 1.29
4 | CCTCGGAGGACCACAGGAGGTCAGAGCTGCCAGA | 1.43
5 | CCAGTCAGGTGAAAGGTAACTCAGTCTGGTACGC | 0.52
6 | AGAATGAAGTTATTAAGATCAGGGAATTGCGGTC | -0.316
7 | CGTCCAAGGTCAAGGTCAGTGATAGAGACTCGAA | 4.95
8 | TCTAGTTGGTCAAAGGTCATACACTCGAAATGCG | 5.38
9 | AGTCAATGTTCATCTAGGTAACGTAAGATATGCT | -0.275
10 | ACTATTAGTTGACTTAGGGCAACCGTTACGACGC | 0.577
11 | GTAACAAGGTGAATAGGTCGTTGATGAGTAGGCG | 1.22
12 | AGAATGAGGTTTCCAAAGATCAGGGAAACGCTTG | -0.555
13 | TCTGCTAGGTCAGTTGGTAAGCTAACGAGCTGCC | -0.00155
14 | ATCGATAGGTCGTGAGGTGAGTATACAGAAAGGC | 1.08
15 | ATATGTAGGTTAAGGGTCATTCAAGTTGGTTCGC | 5.82
16 | ACATACAGGTGATGAAGGTAACTCAGGCTATCAT | 0.555
17 | TCAAATAGGTAAAAGGTGAAAGTCGGTGTGGTAA | 1.79
18 | CCTATTAGTTGACCATAACGGCAACCGAAGCTCG | 0.7
19 | ATATGTAGGATACATCCGGGTCATTCAGGCTATG | 3.21
20 | TCTAGCAGGTCAGAGGGTCACTCAAGAGGTACGG | 4

Row | Sequence | PBM binding z-score
21 | CCTTATGGGTCACTCCAGGTTATAGCATCGGAGT | 3.33
22 | TCTAGCAGGCCAGAGGGTCACCCAAGAGGTACGG | 1.71
23 | AGTCAAAGTCCAGGACGAGGTAACGTAAAGCACG | -0.202
24 | TCATATAGGTAAACAGGTGAAAGGCCGTAAGTTA | 0.988
25 | GCTAGTTGGTCAGTAAAAGGGCACACACCGGTCG | 0.0154
26 | AGTCAAAGTTCAGGACGAGTTAACGTAAAGCACG | 2.96
27 | CGACCAAGGTCAGCAGGTCAGTGAAAGCGACGTG | 3.67
28 | ATCTCTAGCTAACCAAGTTCAGTGAATGCCGAAC | 1.42
29 | AGAATGAGGTTATTAAGATCAGGGACTTGCGGTC | 2.47
30 | ACCTCTAGGTAACCAAGTTCAGTGAATGCCGAAC | 3.96
31 | TCTGGGAGGACACGAAAGGTCAGAGCTCGACATC | 3.35
32 | GCCACTGGGGCAAAGCAGGTTACCATAAGGTTGG | -0.0502
33 | CGAACGAGGGCATGAGTTGAGAGCAAATGCCGAT | 1.01
34 | TCATATAGGTAAAGGCTAGGTGAAAGTCCGATCT | 0.546
35 | CCTACTGGGCCAAAAAGATCATTGATGCCGATAA | -0.303
36 | ATATATAGGTTATCGGGTCATTCAGTTTGCGCAT | 5.37
37 | CCTAATGGGCCAAAAAGGTCATTGATGCCGATAA | 5.11
38 | TCATATAGGTAAATGATAGGTGAAAGTCCGATCT | 1.15
39 | CCTTACGGGTCATGAGGTTATAGCACGACGAGCG | 4.92
40 | CCTCGCAGGACAGAAGGTCAGAGCTGTCCGCTTT | 0.93

— the supplement of paper PMC6555819
